Only some compounds are listed: those with a hit (about 3.8% of all), similar ones and a draw of the others.
proKLK7 act: activates the human kallikrein-7 zymogen | P49862 | purified proKLK7, EDANS-DABCYL substrate fluorescence; 100% is mature enzyme control, 0% vehicle | activation, % at 7 µM | 370,000 compounds, 0.9% hits | AID 652039;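 active = activation above the mean of all tested compounds plus 3 SD, computed per campaign excluding outliers beyond control limits, cut at about 13% in these data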
rRNA inh HTS: inhibits bacterial ribosomal RNA function over humanized ribosomes | E. coli WT GFP vs humanized-ribosome RFP mutants, fluorescence, 24 h; active compounds read low; DMSO median 0, no signal -100 | GFP signal change (wild-type ribosome), % (test concentration not listed) | 350,000 compounds, 1.6% hits;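 active = significant combined selectivity score with lowered wild-type GFP, culture density cut under 30%, mutant RFP and density less affected; inactive = any of these conditions unmet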
ADAM17 inh: inhibitors of human ADAM17; inhibition, % at 6.95 µM; recombinant ADAM17, EDANS/DABCYL FRET peptide cleavage; AID 720648; P78536; 370,000 compounds, 0.83% hits;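 active = inhibition above the mean of compounds lying between control limits plus 3 SD, set per campaign, cut at about 8.5% in these data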;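 note: 0% = DMSO-only wells as the low control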
Target sequence (P78536 215-824 limits assumed): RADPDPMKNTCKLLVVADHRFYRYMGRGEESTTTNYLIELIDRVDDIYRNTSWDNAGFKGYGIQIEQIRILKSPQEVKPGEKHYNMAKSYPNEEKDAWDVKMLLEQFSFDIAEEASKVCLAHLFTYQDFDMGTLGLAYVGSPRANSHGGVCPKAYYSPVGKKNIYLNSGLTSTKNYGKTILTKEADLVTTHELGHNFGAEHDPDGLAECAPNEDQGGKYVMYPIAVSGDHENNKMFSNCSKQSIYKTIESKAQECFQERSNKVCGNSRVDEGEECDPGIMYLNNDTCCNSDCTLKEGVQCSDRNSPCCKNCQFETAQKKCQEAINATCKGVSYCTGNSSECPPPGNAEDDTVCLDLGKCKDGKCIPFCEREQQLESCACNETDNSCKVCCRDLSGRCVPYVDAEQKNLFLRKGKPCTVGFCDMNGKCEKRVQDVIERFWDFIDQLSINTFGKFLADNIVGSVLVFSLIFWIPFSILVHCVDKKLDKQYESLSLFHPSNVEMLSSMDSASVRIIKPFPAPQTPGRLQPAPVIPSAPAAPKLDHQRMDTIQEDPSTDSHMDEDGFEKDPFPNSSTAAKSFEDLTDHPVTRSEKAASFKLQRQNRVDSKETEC
ADAM10 inh: ADAM10 inhibition, QFRET primary screen; recombinant ADAM10, EDANS/DABCYL FRET peptide cleavage, 3 h; inhibition, % at 7 µM; O14672; 370,000 compounds, 0.62% hits;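 active = inhibition above a per-campaign cutoff equal to the mean of compounds falling between control-based bounds plus 3 SD, cut at about 20% in these data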;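 note: 0% = DMSO wells while the 100% control is not disclosed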
FGF22 binding: FGF22 (human) thermal shift binding. recombinant FGF22 thermal shift, SYPRO orange fluorescence; percent of sucrose octasulfate shift, DMSO zero. activity (Tm shift, normalised), % at 9.99 µM. 340,000 compounds, 1.5% hits. AID 651658;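 active = mean Tm shift, scaled 0 neutral to 100 positive control, at about 1.3% or above, every replicate too, limit read from the data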
Starred values were filed as active, the others as inactive; i = inactive; / = no result given.

SMILES	proKLK7 act	rRNA inh HTS	ADAM17 inh	ADAM10 inh	FGF22 binding
COc1ccc(Br)c(C(=O)OCC(=O)N2CCC(Cc3ccccc3)CC2)c1	0	-35*	4	10	0
Cc1nnc(SCC(=O)Nc2ccc3c(c2)OCO3)s1	0	5	2	2	0
CC(C)NC(=O)Nc1ccc2c(c1)C(=O)N(C)C[C@@H](C)[C@H](CN(C)S(C)(=O)=O)O2	/	-3	/	/	/
Cc1ccccc1CSCC(=O)NCCSc1ccccn1	-1	-23	2	2	44*
CCCNC(=O)Cn1c(=O)/c(=C\c2ccc(-c3cccc([N+](=O)[O-])c3)o2)s/c1=C\C(=O)C(C)(C)C	0	/	0	-5	/
C[C@@H]1CCCCO[C@@H](CN(C)C(=O)c2ccccc2)[C@H](C)CN([C@@H](C)CO)C(=O)c2cc(NC(=O)c3ccccc3)ccc2O1	/	-21*	/	/	0
Cc1ccc2nc(SCC(=O)c3ccc(O)cc3O)[nH]c2c1	-1	-23*	1	7	0
O=C(CCCN1C(=O)C(c2ccccc2)Oc2cccnc21)Nc1cccc(F)c1 (stereo unspecified)	0	-27*	4	1	0
Cc1ccc(-c2cc(C(=O)NN=Cc3ccc(-c4ccccc4)cc3)[nH]n2)cc1C	0	/	0	4	/
C[C@H]1CCCCO[C@H](CN(C)CC2CCCCC2)[C@@H](C)CN([C@@H](C)CO)C(=O)c2cc(NS(=O)(=O)c3cccs3)ccc2O1	/	0	/	/	0
Cc1ccc(N(C)S(=O)(=O)c2c[nH]c3ccc([N+](=O)[O-])cc23)cc1	0	-44	5	6	0
Cc1ccc(NC(=O)Cn2c([N+](=O)[O-])cnc2C)cc1	0	9	3	4	0
COc1ccc(C(=O)NCC2CCN(C(=O)C(=O)c3cc4ccccc4o3)CC2)c(OC)c1	1	-13*	-1	-4	0
O=C(CSc1cccc[n+]1[O-])C12CC3CC(CC(C3)C1)C2	0	-27*	-4	-4	0
CCCC#Cc1cnc2c(c1)C(=O)N([C@H](C)CO)C[C@H](C)[C@@H](CN(C)C(=O)Nc1ccc(OC)cc1)O2	/	3	/	/	0
O=S(=O)(NCc1ccc2c(c1)OCO2)c1cccc(F)c1	0	-2	0	3	0
CCS(=O)c1scc(-c2ccc(Cl)cc2)c1C#N (stereo unspecified)	0	-32*	-3	-2	0
O=c1c(C/C=C/c2ccccc2)c(O)ccn1Cc1ccc(Cl)cc1Cl	-1	-19	-2	6	43
COc1ccc(NC(=O)Nc2ccc3c(c2)C(=O)N([C@H](C)CO)C[C@@H](C)[C@H](CN(C)S(=O)(=O)c2cn(C)cn2)O3)cc1	/	1	/	/	0
COc1cccc(-c2ccc3ncnc(NCc4cccs4)c3c2)c1	0	0	7	-2	0
C[C@@H]1CN([C@H](C)CO)C(=O)Cc2cc(NC(=O)Nc3cccc4ccccc34)ccc2O[C@H]1CN(C)C	/	-1	/	/	0
O=C(Nc1ccc2sccc2c1)c1cccc(N2C(=O)CCC2=O)c1	0	-16	-2	-6	43*
COc1ccc2c3c(n(C)c2c1)[C@H](CO)N(C(=O)c1cccnc1)CC31CCN(S(C)(=O)=O)CC1	/	1	/	/	/
CCNC(=O)C[C@@H]1CC[C@@H]2[C@@H](COc3ccc(NC(=O)c4cc(C)on4)cc3C(=O)N2C)O1	/	0	/	/	0
CC(=O)Nc1cccc(-c2ccnc3c2CC(C(=O)Nc2cccc(Oc4ccccc4)c2)O3)c1 (stereo unspecified)	0	-1	7	18	0
SMILES	proKLK7 act	rRNA inh HTS	ADAM17 inh	ADAM10 inh	FGF22 binding
NNC(=O)c1csc(CS(=O)(=O)c2ccc(Cl)cc2)n1	1	9	-3	-5	0
C[C@@H]1CN([C@H](C)CO)C(=O)c2cc(NC(=O)Cc3ccccc3)ccc2O[C@@H](C)CCCCO[C@H]1CN(C)Cc1ccc(C(F)(F)F)cc1	/	4	/	/	0
Cc1ccc(S(=O)(=O)Nc2ccc3c(c2)C(=O)N([C@H](C)CO)C[C@@H](C)[C@@H](CN(C)C(=O)c2ccncc2)OCCCC[C@H](C)O3)cc1	/	-2	/	/	0
O=C(Cn1cnc2ccccc21)N/N=C/c1ccccc1	0	-3	4	5	43*
Cc1cc(OCC(=O)O/N=C(\N)Cc2cccs2)ccc1Br	0	-24*	2	0	0
CNC(=S)N1CCN(c2c(F)cc3c(=O)c(C(=O)O)cn(C4CC4)c3c2OC)CC1C (stereo unspecified)	-1	/	-12	-61	/
CO[C@H]1CN(C)C(=O)c2ccc(NC(C)=O)cc2OC[C@H](C)N(C(=O)c2cccnc2)C[C@@H]1C	/	3	/	/	0
COc1ccc(-n2c(CNC(=O)COc3ccc(Cl)cc3Cl)n[nH]c2=S)cc1	0	-37	5	6	43*
CC(C)NC(=O)N1CCCN(c2nc3ccc(Cl)cc3s2)CC1	0	-24*	2	9	0
COc1ccc([C@@H]2C/C=C\C[C@@H](c3cccc(Cl)c3)NC(=O)[C@@H](c3ccccc3)CC(=O)N2)c(OC)c1	/	-1	/	/	/
CC(C)N1CCC(N2CCN(CCCc3ccccc3)CC2CCO)CC1 (stereo unspecified)	0	12	-2	-6	0
CCCCNS(=O)(=O)c1ccc2nc(SCC(=O)Nc3cccc(F)c3)[nH]c2c1	0	/	8	15	/
O=C(CCCc1nc2ccccc2s1)N1CCN(c2ccccc2F)CC1	1	-24	1	2	0
CN(Cc1ccccc1)c1nc(-c2ccc([N+](=O)[O-])cc2)nc2ccccc12	1	/	-1	-3	/
Cc1ccccc1OCC(=O)Nc1nc2ccccc2[nH]1	0	10	-2	-7	43*
CN(CCC#N)c1ccc(C=C(C#N)c2ccc(Br)cc2)cc1	0	10	8	-1	44*
O=C1CN(C(=O)/C=C/c2ccco2)c2ccccc2N1	0	8	0	-1	44*
O=C(C[C@H]1C=C[C@H](NC(=O)Nc2ccc(F)cc2)[C@@H](CO)O1)NCCN1CCCC1	/	3	/	/	0
C[C@H](CO)N1C[C@H](C)[C@@H](CN(C)C(=O)Nc2ccc(F)cc2)OCCCC[C@H](C)Oc2ccc(NC(=O)NC3CCCCC3)cc2C1=O	/	-1	/	/	0
COc1ccc2c3c([nH]c2c1)[C@H](CO)N(S(C)(=O)=O)CC31CCN(C(=O)c2ccncc2)CC1	/	1	/	/	0
COc1ccccc1OCc1ccc(C(=O)Nc2cc(OC)c(OC)c(OC)c2)o1	0	-22*	-1	10	0
C#CCCCN([C@@H](CC(C)C)C(=O)OC)S(=O)(=O)c1ccccc1Br	0	/	8.6*	14	/
C[C@H]1CN([C@@H](C)CO)C(=O)c2ccccc2-c2ccccc2CO[C@H]1CN(C)Cc1cccc(F)c1	/	-34	/	/	0

Source: PubChem
